Source: PubChem BioAssay AID720519 (National Center for Advancing Translational Sciences (NCATS), 2013)
Inconclusive results are not listed. Calls follow the shape of the dose curve; as a rule, active = well fitted activation curve with a large enough effect; inconclusive = small, poorly fitted or top-dose-only effect; inactive = flat fitted curve, though single readings scatter.

Experiment: qHTS for Inhibitors of Cell Surface uPA Generation: Confirmatory Assay for Cherry-picked Compounds; also: 0% is about no effect
Details: cell surface uPA activity generation, qHTS confirmation; series mostly up to 115 µM; inhibition: at the top concentration
Procedure, shortened: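 RAW 264.7 cells at 4000/well, incubated overnight, then treated with compounds. After 24 h at 37 C, viability was read by ATPlite luminescence. An increase in signal indicates blocked uPA-dependent LF entry.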

inhibition, inactive:
Cc1cc(N)n(Cc2ccc(Cl)cc2)n1 -1.76%
CCOc1cc(S(=O)(=O)NC2CC(C)(C)NC(C)(C)C2)ccc1Cl -0.311%
CCOC(=O)[C@H]1[C@H]2COc3ccc(Br)cc3[C@@H]2N2C(=O)c3c(C)cc(C)cc3NC(=O)[C@@]12C 1.05%
O=C1CCCc2ccccc2N1Cc1ccc(F)cc1 -2.34%
C/C=C/C(=O)Nc1cccc(C2=NOC3(C2)C[C@@H](C(N)=O)N(C(=O)c2cc([N+](=O)[O-])cc([N+](=O)[O-])c2C)C3)c1 (some centres undefined) -2.11%
CCc1ccc(N2CC(C(=O)Nc3ccc4c(c3)OCO4)CC2=O)cc1 (centres undefined) 1.98%
O=[N+]([O-])c1ccc(SCc2ccncc2)nc1 -2.59%
CCN(C1CCS(=O)(=O)C1)S(=O)(=O)c1ccc2ccccc2c1 (centres undefined) -1.14%
O=C(NC(=O)c1ccccc1)Nc1cccc(S(=O)(=O)N2CCCCC2)c1 -0.931%
O=C(CN1CCOC1=O)N1CCCC(Nc2ccc(F)c(F)c2)C1 (centres undefined) -0.931%
C=CCn1c(=O)c(C(=O)NCCc2ccc(Cl)cc2)c(O)c2cc(OC)c(OC)cc21 -0.658%
COc1ncnc(NS(=O)(=O)c2ccc(N)cc2)c1OC 0.555%
Cc1cc(C)n2c(SCC#N)nnc2n1 -0.212%
CN(C(=O)CCn1c(=S)oc2ccccc21)c1ccc(F)cc1 1.34%
O=S(=O)(NCCc1ccccc1F)c1cccc(S(=O)(=O)N2CCOCC2)c1 -3.02%
CCOC(=O)C1CCN(S(=O)(=O)c2c[nH]c(=O)[nH]c2=O)CC1 -1.54%
CCC1=NN(C(=O)C(=O)Nc2ccc(OC)cc2)C(O)(C(F)(F)F)C1 (centres undefined) -1.82%
CC(/C=C1\SC(=S)N(CCCC(=O)Nc2ccc(C(=O)O)cc2)C1=O)=C\c1ccccc1 -2.46%
CN(C(=O)c1ccccc1C(=O)OCC(=O)NCc1ccccc1)C1CCCCC1 -2%
COc1cc(CN2CCN(S(=O)(=O)c3ccccc3)CC2)cc(OC)c1OC 0.54%
NC(=O)CC(NC(=O)Cc1cccc2ccccc12)c1ccc(N2CCN(c3ccccc3)CC2)c([N+](=O)[O-])c1 (centres undefined) 0.273%
COc1ccc(OC)c(N2C(=O)CC(Cc3cc(C)cc(C)c3)C2=O)c1 (centres undefined) -2.59%
Cc1ccc(NS(=O)(=O)c2c(C)nc3sccn3c2=O)c(C)c1 -2.66%
O=c1[nH]c(SCc2cccc(Cl)c2)nc2ccccc12 2.3%
COc1ccccc1C(=O)NCc1ccccc1 -2.97%
COC(=O)/C(C#N)=C\c1c(OC)[nH]c2ccccc12 -0.852%
CCCCn1c(C2CCCCC2)nc2cc3[nH]c(=O)c(C(C)C)nc3cc21 -3.43%
O=C(O)c1ccccc1/C=N/NC(=S)NC1CCCCC1 0.423%
COc1cccc(NC(=O)CN(C)C(=O)c2csc3c2CCCC3)c1 2.11%
CC1C2=C(CC(C)(C)CC2=O)NC2=C1C(=O)CC(C)(C)C2 -0.241%
CCOC(=O)c1c(NC(=S)NC)sc2c1CCCC2 -1.04%
Nc1nc2ccc(Br)cc2o1 -2.31%
Cc1ccc(/C=C/C(=O)O)cc1S(=O)(=O)N1CCc2ccccc21 -3.41%
Cc1ccc(S(=O)(=O)N2CCN(C(=O)c3n[nH]c(=O)c4ccccc34)CC2)cc1 -1.76%
Cc1ccc(C)c(N2N=C(C(=O)N(CC(C)C)c3c(N)n(Cc4ccccc4)c(=O)[nH]c3=O)CCC2=O)c1 -1.48%
CCc1ccc(OCC(=O)N(Cc2cccs2)C2CCS(=O)(=O)C2)cc1 (centres undefined) 0.364%
O=C(COC(=O)c1cccc([N+](=O)[O-])c1)NNC(=O)c1cccs1 0.429%
Cc1cccc(C(=O)Nc2cc(=O)n(C)c(=O)n2C)c1 -2.43%
CC(C)Cn1cnc2c(N)nc3ccccc3c21 12.8%
